The record followed here is PubChem BioAssay (NCATS).

Test [1] in a line: AP1 Signaling Pathway (AID 357; active = well fitted curve in either direction with a large enough effect, not every such curve was filed as active; note: % is set by controls: 0 for no effect and ±100 for the full control effect). Particulars: ME-180 AP-1-bla reporter, EGF-induced, beta-lactamase ratio, 5 h; at 17.2 µM (top of the series) unless noted. The essentials: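 Read-out was the 460nm/530nm emission ratio (excitation 405nm) after CCF4 loading for 2.5 hours at room temperature. Cells carried an AP-1-driven beta-lactamase reporter, were stimulated with EC50 EGF plus compound for 5 hours, and AC50 values came from titrations.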

The nature of test [2]: Stat Signaling Pathway (AID 446; active = well fitted curve in either direction with a large enough effect, not every such curve was filed as active;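 note: ME-180 cervical cancer cells given 40 pM IL-6 alongside compound; SIE-controlled beta-lactamase reporter measured as 460/530 nm FRET emission ratio; % is set by controls: 0 for no effect and ±100 for the full control effect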). The settings on record: ME-180 SIE beta-lactamase reporter, IL-6 stimulated, 5 h; at 17.2 µM (top of the series) unless noted. Put shortly:
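Screening format detects activators and inhibitors alike: ME-180 SIE-bla cells stimulated at 40 pM IL-6 for 5 hrs with compound, then dual-emission beta-lactamase read at 405 nm excitation.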

For test [3], the target named is Glucocorticoid receptor (Homo sapiens) (UniProt P04150). The experiment in a line: GR-GFP Redistribution (AID 450;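 active = compounds whose dose series gives a full or clear partial fitted curve of increased nuclear translocation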; note: potency is the fitted concentration of half-maximal effect).
Test [4] shares this target. The experiment in a line: GR-EFC Redistribution (AID 451; calls by dose curve; note: potency is the fitted concentration of half-maximal effect). Particulars: CHO-K1 GR-EFC translocation, beta-gal luminescence, 2 h. Put shortly:
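CHO-K1 cells expressing nuclear EA and GR-ED fragments of b-gal; compounds titrated up to 46 uM final, 2 h at 37 C. GR nuclear translocation read as complemented b-gal luminescence after 1 h RT detection.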

The target in test [5] is Mitogen-activated protein kinase 10 (Mus musculus) (UniProt Q61831). The experiment in a line: JNK3 AlphaScreen Assay (AID 530; active = well fitted curve in either direction with a large enough effect, not every such curve was filed as active;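 note: kinase came from lysate of stimulated human HepG2 cells; signal reports phosphorylation of biotinylated GST-cJun 1-79 at Ser73 with 10 µM ATP; % is set by controls: 0 for no effect and ±100 for the full control effect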). The essentials: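 Pre-activated (IL-1β/TNFα) JNK3 in HepG2 lysates phosphorylates biotin-GST-cJun(1-79), 10 uM ATP; anti-phospho-cJun(Ser73) AlphaScreen read at room temperature, pH 7.6 Tris buffer. Compounds pre-incubated 15 min as titrations.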

Test [6] concerns the target 3',5'-cyclic-AMP phosphodiesterase 4B (Homo sapiens) (UniProt Q07343). The experiment in a line: qHTS Assay for Inhibitors of PDE-IV (AID 607; active = well fitted activation curve with a large enough effect in the main read-out, with a control signal flat, not every such curve was filed as active; note: % of control where 0% means no effect). Put shortly: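 The readout is membrane depolarisation from a cAMP-sensing CNG channel, detected with a potential dye at ex 535/em 590. Cells were HEK293-derived (endogenous PDE-IV) at 1000 cells/well, titrated up to 22.9 uM final.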
On the technique in general: Quantitative high-throughput screening tests each substance at several concentrations.

Test [7] addresses Cytochrome P450 3A4 (Homo sapiens) (UniProt P08684). The experiment in a line: qHTS Assay for Inhibitors and Substrates of Cytochrome P450 3A4 (AID 884). Note: % is set by controls: 0 for no effect and ±100 for the full control effect; nearly all actives have a fitted effect of over 50% in size. Put shortly:
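20 nM human CYP3A4 with 25 uM Luciferin-PPXE (at KM) in 200 mM KPO4, preincubated 10 min with compound; NADPH regeneration started a 60 min RT reaction. Luciferin detected by luminescence, normalized to 57 uM ketoconazole as full inhibition.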

Test [8] can be described thus: Confirmation and Secondary Assay for Modulators of Hemoglobin Beta Chain Splicing at IVS2 705 locus (AID 930).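 Note: HeLa cells stably expressing the EGFP-705 splicing reporter; GFP fluorescence per well restored by corrected splicing of the IVS2-705 intron in EGFP; % of control where 0% means no effect.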 Put shortly:
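HeLa cells stably carrying EGFP interrupted by mutant beta-globin intron 2 (IVS2-705) treated 2 days at 37C with compound; 500 nM antisense PNA as control. Correct splicing read as total peak GFP intensity per well by laser-scanning cytometry.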

In test [9] the target is Ubiquitin carboxyl-terminal hydrolase 1 (Homo sapiens) (UniProt O94782). The experiment in a line: Inhibitors of USP1/UAF1: Pilot qHTS (AID 504865). Note: potency is the fitted concentration of half-maximal effect; nearly all actives have a fitted effect of over 35% in size. Put shortly:
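In 50mM HEPES pH 7.8 containing 0.5mM EDTA, 1mM TCEP, 0.1 mg/ml BSA and 0.01% Tween-20, 1nM USP1/UAF1 is exposed to compound for 15 min, then Ub-Rho (150nM final) is added and fluorescence is read over time.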

The target in test [10] is Estrogen receptor (Homo sapiens) (UniProt P03372). The experiment in a line: qHTS assay for small molecule agonists of estrogen receptor alpha signaling (AID 588514; calls by dose curve;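 note: 0% = vehicle only and 100% = reference agonist; nearly all actives have a fitted effect of over 70% in size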). The essentials:
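ER-alpha-UAS-bla GripTite HEK293 cells, 5000/well in 2% charcoal/dextran-stripped FBS medium, treated with compound titrations 18 h at 37 C. CCF4 beta-lactamase read by fluorescence after 2 h RT; normalised to 20 nM 17-beta-estradiol (100%) and DMSO (0%), Hill fit for EC50 and efficacy.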

In test [11] the target is Androgen receptor (Homo sapiens) (UniProt P10275). The experiment in a line: qHTS assay for small molecule antagonists of androgen receptor signaling (AID 588516; active = well fitted curve in the direction sought with a large enough effect in the signal ratio, with a control signal flat, not every such curve was filed as active; the % refers to the signal ratio; note: % is set by controls: 0 for no effect and ±100 for the full control effect). The essentials: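 Cells were plated and incubated 5 h, compounds added in titration, then R1881 (10 nM final) as agonist. After 16 h at 37 C, CCF4 substrate was loaded for 2 h at room temperature and fluorescence measured.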

In test [12] the target is Bile acid receptor (Homo sapiens) (UniProt Q96RI1). The experiment in a line: qHTS assay for small molecule antagonists of farnesoid X receptor signaling (AID 588526; calls by dose curve; note: % is set by controls: 0 for no effect and ±100 for the full control effect). The essentials: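 Antagonist mode: titrated compounds tested against chenodeoxycholic acid stimulation (normalized to 50 uM CDCA and DMSO) in GeneBLAzer HEK293T cells for 16 h. Beta-lactamase read by CCF4 fluorescence; IC50 from Hill fits.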

Test [13] addresses Glucocorticoid receptor (Homo sapiens) (UniProt P04150). The experiment in a line: qHTS assay for small molecule agonists of glucocorticoid receptor signaling (AID 588532; active = well fitted curve in the direction sought with a large enough effect in the signal ratio, with a control signal flat; the % refers to the signal ratio;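 note: 100% = dexamethasone at 0.1 µM and 0% = DMSO only wells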). Particulars: HeLa MMTV-bla, beta-lactamase ratio, agonist, 18 h; stronger effect = higher value; percent of dexamethasone control, DMSO zero. The essentials:
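MMTV-bla HeLa beta-lactamase reporter cells in 1% charcoal/dextran FBS medium, compounds up to 92 uM for 18 h at 37 C, CCF4 readout; normalized to 0.1 uM dexamethasone (100%), EC50 and efficacy from Hill fits.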

Test [14] can be described thus: qHTS assay for small molecule antagonists of peroxisome proliferator-activated receptor delta signaling (AID 588535; active = well fitted inhibition curve with a large enough effect in the signal ratio, with a control signal flat, not every such curve was filed as active; the % refers to the signal ratio;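 for max response: cells co-treated with a PPAR-delta agonist as stimulator during compound exposure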). Particulars: HEK293T PPARd-UAS-bla, beta-lactamase FRET ratio, 18 h; 460 nm channel. Put shortly: (§1)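 Antagonist-mode beta-lactamase reporter (GeneBLAzer PPAR-delta-UAS-bla) in HEK293T cells, 2% charcoal/dextran FBS, 4000 cells/well. Compound titrations, 18 h at 37 C; CCF4 ratio read, IC50 and efficacy from Hill fits.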

Test [15] concerns the target Peroxisome proliferator-activated receptor delta (Homo sapiens) (UniProt Q03181). The description is as above. The essentials: as §1
In test [16] the target is Peroxisome proliferator-activated receptor gamma (Homo sapiens) (UniProt P37231). The experiment in a line: qHTS assay for small molecule agonists of peroxisome proliferator-activated receptor gamma signaling (AID 588536; active = well fitted curve in the direction sought with a large enough effect in the signal ratio, with a control signal flat, not every such curve was filed as active; the % refers to the signal ratio;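 note: 0% = DMSO basal wells and 100% = rosiglitazone at 2 µM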). The essentials:
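Test agents, titrated, stimulated HEK293 UAS-bla cells overnight (16 h, 37 C). Substrate CCF4 was then added for two hours at room temperature before fluorescence reading.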

In test [17] the target is Vitamin D3 receptor (Homo sapiens) (UniProt P11473). The experiment in a line: qHTS assay for small molecule antagonists of vitamin D receptor signaling (AID 588541; calls by dose curve). The essentials: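 VDR-UAS-bla HEK293T cells in 2% charcoal-stripped FBS were stimulated with 1-alpha,25-dihydroxyvitamin D3 (3 nM final) plus compound for 16 h at 37 C. The beta-lactamase CCF4 readout was normalized to 50 nM agonist and DMSO, and Hill fits gave IC50.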

In test [18] the target is Luciferin 4-monooxygenase (Photinus pyralis) (UniProt P08659). The experiment in a line: Biochemical firefly luciferase enzyme assay for NPC (AID 624030).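 Note: purified P. pyralis luciferase at 10 nM with luciferin and ATP substrate; 0% = DMSO and -100% = full luciferase inhibition by PTC124 control; nearly all actives have a fitted effect of over 70% in size.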 Put shortly: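 Purified P. pyralis luciferase at 10 nM in 50 mM Tris Acetate (final), luminescence read within 5 minutes of enzyme addition to compounds. Activity normalised to PTC124 versus DMSO; concentration-response curves classed by r2, magnitude and activity.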

A short description of test [19]: qHTS assay for small molecule agonists of the antioxidant response element (ARE) signaling pathway measured by Nrf2-dependant transcriptional activity (AID 720636; active = well fitted curve in the direction sought with a large enough effect in the repeat runs; an effect the other way counts as inactive or inconclusive; note: % of control where 0% means no effect). Put shortly:
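ARE-luc HepG2 cells carrying an Nrf2-responsive luciferase reporter, in medium with 1% dialyzed FBS, exposed to compound for 16 hr at 37 C, 5% CO2. Luminescence read 30 min after ONE-Glo addition.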

Test [20] in a line: qHTS assay for small molecule agonists of the antioxidant response element (ARE) signaling pathway measured by Nrf2-dependant transcriptional activity - cell viability counter screen (AID 720653; active = well fitted curve in the direction sought with a large enough effect in the repeat runs; an effect the other way counts as inactive or inconclusive; note: % is set by controls: 0 for no effect and ±100 for the full control effect). The settings on record: ARE-bla HepG2 viability, CellTiter-Glo ATP luminescence, 16 h; max response: stronger effect = lower value. The essentials:
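ARE-bla HepG2 cells treated with compounds for 16 h at 37C; this counter screen measures viability as intracellular ATP by CellTiter-Glo luminescence after 30 min at room temperature.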

A short description of test [21]: qHTS assay for cell viability of HEK293 cells (AID 743288). Note: % is set by controls: 0 for no effect and ±100 for the full control effect; nearly all actives have a fitted effect of over 50% in size. Particulars: ATP luminescence (CellTiter-Glo), 18 h; max response: stronger effect = lower value. Put shortly: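 HEK293 parental, 2,000 cells/well; ≥5 h pre-incubation 37 C; pintool compound addition; 18 h, 37 C; CellTiter-Glo 30 min RT; luminescence read.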
Test [22] in a line: qHTS assay for cell viability of the p53RE-bla HCT-116 cell line (AID 743292). Note: % is set by controls: 0 for no effect and ±100 for the full control effect; nearly all actives have a fitted effect of over 55% in size. Put shortly:
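CellSensor p53RE-bla HCT-116 cells (4,000/well) pre-incubated 5 h at 37 C, then exposed to compounds in DMSO for 16 h at 37 C. Viability read as ATP content by CellTiter-Glo luminescence after 30 min at room temperature.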

Test [23] deals with Nuclear receptor subfamily 1 group I member 2 (Rattus norvegicus) (UniProt Q9R1A7). The experiment in a line: qHTS assay for small molecule activators of the rat pregnane X receptor (rPXR) signaling pathway (AID 651751; call rule not given here; note: 0% is about no effect). Particulars: rPXR reporter cells, luciferase (One-Glo), 24 h.
Test [24] is described as follows: qHTS assay for small molecule activators of the human pregnane X receptor (PXR) signaling pathway (AID 720659; call rule not given here; note: 0% is about no effect).

Results filed as inconclusive are left out. The source made the active and inactive calls. Unless noted, calls come from the whole dose curve; as a rule, active = well fitted curve in the direction sought with a large enough effect; inconclusive = small, poorly fitted or top-dose-only effect, or another doubt; inactive = no such curve, though single readings can be large; an effect the other way counts as inactive or inconclusive. Bounds are passed on as bounds.

Glucocorticoid receptor (Homo sapiens), sequence (P04150 whole entry, looked up): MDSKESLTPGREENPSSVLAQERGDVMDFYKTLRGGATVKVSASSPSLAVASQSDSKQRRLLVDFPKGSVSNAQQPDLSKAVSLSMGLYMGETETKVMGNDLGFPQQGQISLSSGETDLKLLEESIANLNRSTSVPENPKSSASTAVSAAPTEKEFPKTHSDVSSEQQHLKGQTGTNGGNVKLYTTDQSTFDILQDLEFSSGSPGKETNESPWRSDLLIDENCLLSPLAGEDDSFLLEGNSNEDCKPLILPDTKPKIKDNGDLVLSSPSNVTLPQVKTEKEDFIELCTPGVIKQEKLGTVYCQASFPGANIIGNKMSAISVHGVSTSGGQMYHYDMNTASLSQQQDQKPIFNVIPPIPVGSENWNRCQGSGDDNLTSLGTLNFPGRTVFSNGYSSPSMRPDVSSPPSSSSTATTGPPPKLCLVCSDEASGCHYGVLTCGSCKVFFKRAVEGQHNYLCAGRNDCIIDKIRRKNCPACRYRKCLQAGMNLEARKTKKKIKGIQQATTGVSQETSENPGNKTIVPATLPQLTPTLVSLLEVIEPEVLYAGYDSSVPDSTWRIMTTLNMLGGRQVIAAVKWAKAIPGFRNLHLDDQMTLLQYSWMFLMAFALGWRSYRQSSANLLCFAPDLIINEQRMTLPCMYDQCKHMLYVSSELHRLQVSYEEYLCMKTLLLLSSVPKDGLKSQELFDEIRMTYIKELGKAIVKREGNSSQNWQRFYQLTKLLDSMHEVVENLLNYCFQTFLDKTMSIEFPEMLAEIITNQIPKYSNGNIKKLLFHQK
Ubiquitin carboxyl-terminal hydrolase 1 (Homo sapiens), sequence (O94782 whole entry, looked up): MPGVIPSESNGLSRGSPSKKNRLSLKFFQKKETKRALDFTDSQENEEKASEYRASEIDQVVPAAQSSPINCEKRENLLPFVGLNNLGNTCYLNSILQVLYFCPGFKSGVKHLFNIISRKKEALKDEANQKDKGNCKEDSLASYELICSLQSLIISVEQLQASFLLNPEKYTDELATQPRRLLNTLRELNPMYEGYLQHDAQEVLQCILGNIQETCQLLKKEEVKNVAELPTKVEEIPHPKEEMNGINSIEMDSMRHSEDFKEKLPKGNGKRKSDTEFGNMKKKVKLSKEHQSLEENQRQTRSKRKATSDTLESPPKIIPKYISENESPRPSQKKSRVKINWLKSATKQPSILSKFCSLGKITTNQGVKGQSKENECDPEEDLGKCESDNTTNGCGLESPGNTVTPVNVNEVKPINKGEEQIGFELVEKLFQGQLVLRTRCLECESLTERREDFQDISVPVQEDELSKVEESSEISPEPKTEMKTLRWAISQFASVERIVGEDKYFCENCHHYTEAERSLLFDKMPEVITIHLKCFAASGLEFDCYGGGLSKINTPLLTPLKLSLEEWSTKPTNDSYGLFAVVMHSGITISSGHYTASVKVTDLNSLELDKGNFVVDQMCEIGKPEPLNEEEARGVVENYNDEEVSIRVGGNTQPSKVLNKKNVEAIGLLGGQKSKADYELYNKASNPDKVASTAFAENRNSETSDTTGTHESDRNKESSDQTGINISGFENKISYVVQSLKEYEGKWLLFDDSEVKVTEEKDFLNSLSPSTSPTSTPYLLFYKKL
Vitamin D3 receptor (Homo sapiens), sequence (P11473 whole entry, looked up): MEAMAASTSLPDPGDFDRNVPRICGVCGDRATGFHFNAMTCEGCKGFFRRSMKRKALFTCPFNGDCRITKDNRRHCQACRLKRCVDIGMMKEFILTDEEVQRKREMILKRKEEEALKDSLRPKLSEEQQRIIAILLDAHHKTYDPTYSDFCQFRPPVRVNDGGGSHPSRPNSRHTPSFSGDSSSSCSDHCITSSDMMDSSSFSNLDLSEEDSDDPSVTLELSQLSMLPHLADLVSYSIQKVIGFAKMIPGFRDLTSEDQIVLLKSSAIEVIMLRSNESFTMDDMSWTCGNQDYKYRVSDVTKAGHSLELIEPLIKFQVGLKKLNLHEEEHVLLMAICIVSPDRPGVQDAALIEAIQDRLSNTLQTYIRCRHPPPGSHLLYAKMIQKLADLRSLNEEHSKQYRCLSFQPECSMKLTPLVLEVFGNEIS
Peroxisome proliferator-activated receptor delta (Homo sapiens), sequence (Q03181 whole entry, looked up): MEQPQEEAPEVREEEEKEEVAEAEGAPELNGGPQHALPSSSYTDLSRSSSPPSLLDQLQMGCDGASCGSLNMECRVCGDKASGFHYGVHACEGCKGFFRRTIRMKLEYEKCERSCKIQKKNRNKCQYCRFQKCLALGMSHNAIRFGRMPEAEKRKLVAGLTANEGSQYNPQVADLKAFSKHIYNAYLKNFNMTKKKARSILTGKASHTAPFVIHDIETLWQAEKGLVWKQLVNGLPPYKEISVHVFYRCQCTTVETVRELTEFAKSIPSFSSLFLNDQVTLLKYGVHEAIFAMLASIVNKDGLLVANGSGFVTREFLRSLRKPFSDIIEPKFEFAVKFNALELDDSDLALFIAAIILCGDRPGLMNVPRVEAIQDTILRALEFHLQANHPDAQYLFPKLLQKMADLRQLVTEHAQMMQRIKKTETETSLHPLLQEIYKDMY
Peroxisome proliferator-activated receptor gamma (Homo sapiens), sequence (P37231 whole entry, looked up): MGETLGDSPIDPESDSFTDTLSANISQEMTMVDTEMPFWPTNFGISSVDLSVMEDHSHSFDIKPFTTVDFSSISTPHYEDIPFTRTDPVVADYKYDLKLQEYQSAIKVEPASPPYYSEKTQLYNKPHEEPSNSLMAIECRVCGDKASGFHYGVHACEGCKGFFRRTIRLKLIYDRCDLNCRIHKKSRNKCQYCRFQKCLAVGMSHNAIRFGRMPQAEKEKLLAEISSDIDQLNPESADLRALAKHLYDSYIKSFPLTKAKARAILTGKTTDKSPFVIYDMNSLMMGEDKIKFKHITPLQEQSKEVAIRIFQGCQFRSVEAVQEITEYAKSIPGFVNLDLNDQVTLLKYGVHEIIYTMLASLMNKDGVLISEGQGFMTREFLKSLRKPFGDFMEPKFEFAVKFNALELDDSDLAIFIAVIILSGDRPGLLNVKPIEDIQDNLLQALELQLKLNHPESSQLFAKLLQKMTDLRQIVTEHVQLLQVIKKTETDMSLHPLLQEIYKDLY
Nuclear receptor subfamily 1 group I member 2 (Rattus norvegicus), sequence (Q9R1A7 whole entry, looked up): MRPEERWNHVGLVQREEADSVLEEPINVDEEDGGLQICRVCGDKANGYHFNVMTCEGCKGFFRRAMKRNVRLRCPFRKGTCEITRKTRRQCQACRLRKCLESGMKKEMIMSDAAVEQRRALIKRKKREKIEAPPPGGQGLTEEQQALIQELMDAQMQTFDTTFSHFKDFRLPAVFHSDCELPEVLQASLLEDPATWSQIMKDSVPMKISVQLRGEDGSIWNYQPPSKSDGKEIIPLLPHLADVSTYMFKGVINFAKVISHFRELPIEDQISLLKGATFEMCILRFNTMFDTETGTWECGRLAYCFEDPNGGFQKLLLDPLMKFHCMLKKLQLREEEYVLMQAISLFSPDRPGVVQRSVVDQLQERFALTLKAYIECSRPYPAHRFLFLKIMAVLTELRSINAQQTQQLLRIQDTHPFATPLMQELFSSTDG
Bile acid receptor (Homo sapiens), sequence (Q96RI1 whole entry, looked up): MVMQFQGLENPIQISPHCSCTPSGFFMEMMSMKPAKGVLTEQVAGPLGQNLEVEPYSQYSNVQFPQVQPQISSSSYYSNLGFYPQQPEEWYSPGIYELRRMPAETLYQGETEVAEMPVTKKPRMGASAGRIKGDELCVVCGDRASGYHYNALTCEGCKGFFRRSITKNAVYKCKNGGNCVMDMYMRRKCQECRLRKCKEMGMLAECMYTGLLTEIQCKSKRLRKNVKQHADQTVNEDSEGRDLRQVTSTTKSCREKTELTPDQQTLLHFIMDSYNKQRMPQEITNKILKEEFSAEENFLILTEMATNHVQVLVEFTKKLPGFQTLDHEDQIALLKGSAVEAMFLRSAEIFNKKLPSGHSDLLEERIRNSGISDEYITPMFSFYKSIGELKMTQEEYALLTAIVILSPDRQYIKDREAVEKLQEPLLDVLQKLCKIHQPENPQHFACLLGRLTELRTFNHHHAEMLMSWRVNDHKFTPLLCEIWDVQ
Estrogen receptor (Homo sapiens), sequence (P03372 whole entry, looked up): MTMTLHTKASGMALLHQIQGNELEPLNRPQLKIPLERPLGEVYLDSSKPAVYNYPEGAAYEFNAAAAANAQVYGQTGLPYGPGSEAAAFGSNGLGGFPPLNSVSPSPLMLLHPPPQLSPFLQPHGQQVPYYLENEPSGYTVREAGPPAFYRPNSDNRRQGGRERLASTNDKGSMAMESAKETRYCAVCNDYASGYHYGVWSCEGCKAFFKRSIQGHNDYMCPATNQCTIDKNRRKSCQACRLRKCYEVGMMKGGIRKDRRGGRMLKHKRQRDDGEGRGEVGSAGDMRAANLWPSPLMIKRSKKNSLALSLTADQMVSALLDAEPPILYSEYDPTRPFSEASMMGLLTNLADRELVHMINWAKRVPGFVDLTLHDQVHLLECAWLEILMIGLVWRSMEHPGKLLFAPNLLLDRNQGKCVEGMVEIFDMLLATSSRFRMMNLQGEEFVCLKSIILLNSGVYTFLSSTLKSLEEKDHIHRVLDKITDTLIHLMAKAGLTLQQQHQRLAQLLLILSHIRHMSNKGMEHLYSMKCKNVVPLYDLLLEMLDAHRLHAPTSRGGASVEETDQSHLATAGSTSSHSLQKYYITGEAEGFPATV
Luciferin 4-monooxygenase (Photinus pyralis), sequence (P08659 whole entry, looked up): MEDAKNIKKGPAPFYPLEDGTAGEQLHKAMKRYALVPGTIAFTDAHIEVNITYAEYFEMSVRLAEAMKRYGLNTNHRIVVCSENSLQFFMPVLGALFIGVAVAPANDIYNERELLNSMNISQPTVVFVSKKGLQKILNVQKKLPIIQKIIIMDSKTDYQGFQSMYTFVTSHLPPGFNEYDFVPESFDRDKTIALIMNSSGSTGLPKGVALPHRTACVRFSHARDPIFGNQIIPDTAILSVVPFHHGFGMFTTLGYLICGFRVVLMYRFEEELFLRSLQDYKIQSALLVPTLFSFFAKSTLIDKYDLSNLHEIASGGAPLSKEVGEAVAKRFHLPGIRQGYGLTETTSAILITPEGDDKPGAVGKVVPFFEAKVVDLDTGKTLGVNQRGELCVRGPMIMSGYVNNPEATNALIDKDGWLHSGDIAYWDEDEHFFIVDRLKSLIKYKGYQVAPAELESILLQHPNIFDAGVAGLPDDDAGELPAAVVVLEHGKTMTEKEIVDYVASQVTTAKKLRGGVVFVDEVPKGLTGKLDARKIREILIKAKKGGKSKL

With `Cc1cc(C(C)(C)CC(C)(C)C)ccc1OCCOCC[N+](C)(C)Cc1ccccc1`, the activity change, negative = inhibition in test [1] is 18.1% (inactive). For the same compound, the activity, negative = inhibition in test [2] was 4.17% (inactive). Besides, the results for the Potency in [3], in test [4] and in test [9] were > 20.6 µM (inactive), > 20.6 µM (inactive) and 35.5 µM (active), respectively. Also, the Potency result in test [5], in test [6], in test [7], in test [8], in test [12] and in [17] was “inactive” in each case. Moreover, the Potency result in test [18], in [19] and in test [22] was “inactive” throughout. For the same compound, the outcome in test [10], in [11], in test [15], in [16] and in test [24] was inactive. Moreover, in test [13], the activation is -7.21% (inactive). Besides, the max response is 14.2% in test [14], -8.26% (inactive) in test [20], -29.5% (inactive) in test [21] and -12.4% (inactive) in [23].
